Data taken from the supplement of paper PMC10981050.
“And” between values parts separate entries of the source, which are not always exact repeats. Equal values may be shown once. Where a name gives a salt, the structure may show the parent alone.

Legend:
Assay in all cases: cell viability relative to vehicle control; higher = less cytotoxic
Conditions in all cases: 10 µM
K562 = test system: K562
Method in brief: (§1)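 Each screen used CRISPR-edited mutant and wild-type clones from four leukaemia lines. Compounds were acoustically dispensed at a single 10 µM dose, and CellTiter-Glo luminescence was read after 48 h with the supernatant first removed. Viability was analysed in Genedata Screener and given as percent of the on-plate vehicle control.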

MARIMO = test system: MARIMO
Method in brief: as §1

MOLM14 = test system: MOLM14
Method in brief: as §1

OCI-AML2 = test system: OCI-AML2
Method in brief: as §1

Row | Structure (SMILES) | cell viability (K562; SRSF2 genotype: SRSF2 P95H/wt) | cell viability (K562; SRSF2 genotype: SRSF2 wt/wt) | cell viability (MARIMO; SRSF2 genotype: SRSF2 P95H/wt) | cell viability (MARIMO; SRSF2 genotype: SRSF2 wt/wt) | cell viability (MOLM14; SRSF2 genotype: SRSF2 P95H/wt) | cell viability (MOLM14; SRSF2 genotype: SRSF2 wt/wt) | cell viability (OCI-AML2; SRSF2 genotype: P95H/wt) | cell viability (OCI-AML2; SRSF2 genotype: wt/wt)
1 | CC(=O)O[C@@]12CO[C@@H]1C[C@H](O)[C@@]1(C)C(=O)[C@H](O)C3=C(C)[C@@H](OC(=O)[C@H](O)[C@@H](NC(=O)OC(C)(C)C)c4ccccc4)C[C@@](O)([C@@H](OC(=O)c4ccccc4)[C@H]21)C3(C)C [Docetaxel (Taxotere)] | 25.3% and 36.8% | 34.7% | 6.89% | 5.5% | 7.8% | 4.57% | 7.58% | 13.3%
2 | Cc1cn([C@H]2C=C[C@@H](CO)O2)c(=O)[nH]c1=O [Stavudine] | 104% and 107% | 98.3% | 95% | 96.1% | 102% | 103% | 97.2% | 110%
3 | COc1ccccc1OCC(O)CN1CCN(CC(=O)Nc2c(C)cccc2C)CC1 (stereo not given) [Ranolazine dihydrochloride] | 92.7% and 97.6% | 101% | 96.7% | 103% | 98.8% | 100% | 102% | 111%
4 | COCC[n+]1c2c(n(Cc3cnccn3)c1C)C(=O)c1ccccc1C2=O [YM155 (Sepantronium Bromide)] | 0.4% and 0.35% | 0.47% | 0.69% | 1.06% | 0.33% | 0.32% | 0.31% | 0.36%
5 | c1cncc(CN2CCC(n3ncc4c(N5CCOCC5)nc(-c5ccc6[nH]ccc6c5)nc43)CC2)c1 | 41.8% and 44.3% | 51% | 3.19% | 6.42% | 35% | 25% | 26.2% | 29.1%
6 | Cc1cccc(C)c1OCC(=O)N[C@@H](Cc1ccccc1)[C@@H](O)C[C@H](Cc1ccccc1)NC(=O)[C@H](C(C)C)N1CCCNC1=O [Lopinavir (ABT-378)] | 85.5% and 94.8% | 86.7% | 97.4% | 98.2% | 92.2% | 102% | 97.3% | 92.2%
7 | Nc1nc2[nH]cnc2c(=S)[nH]1 [Thioguanine] | 25.9% and 28.5% | 26.8% | 46.3% | 37.5% | 35.2% | 23% | 13.5% | 20.5%
8 | O=C(O)/C=C/c1ccc(O)cc1 [p-Coumaric Acid] | 101% and 108% | 110% | 108% | 110% | 107% | 107% | 109% | 103%
9 | CCN(CC)C(=S)SSC(=S)N(CC)CC [Disulfiram (Antabuse)] | 42.7% and 53.4% | 53.3% | 14% | 14.4% | 27.1% | 32.5% | 14% | 20.8%
10 | O=c1cc(-c2ccccc2)oc2cc(O[C@@H]3O[C@H](CO[C@@H]4O[C@H](CO)[C@@H](O)[C@H](O)[C@H]4O)[C@@H](O)[C@H](O)[C@H]3O)c(O)c(O)c12 [Oroxin B] | 101% and 105% | 98.7% | 102% | 104% | 112% | 107% | 95.6% | 98.6%
